Data reported in the supplement of paper PMC11732987, “Enantioselective OTUD7B fragment discovery through chemoproteomics screening and high-throughput optimisation” (Communications Chemistry, 2025).

Columns and labels:
Assay in all cases: log2 ratio of Biotin-Ahx-Ub-VS probe labelling (fragment/DMSO); higher = less target engagement (more negative = stronger competition), active = hit call of the paper (q ≤ 0.05, log2 ratio ≤ -1)
Conditions in all cases: compound concentration: 200 uM; treatment time: 3 h
USP42 = molecular target: T1, USP42 (UniProt Q9H9J4)
T1 sequence (whole entry): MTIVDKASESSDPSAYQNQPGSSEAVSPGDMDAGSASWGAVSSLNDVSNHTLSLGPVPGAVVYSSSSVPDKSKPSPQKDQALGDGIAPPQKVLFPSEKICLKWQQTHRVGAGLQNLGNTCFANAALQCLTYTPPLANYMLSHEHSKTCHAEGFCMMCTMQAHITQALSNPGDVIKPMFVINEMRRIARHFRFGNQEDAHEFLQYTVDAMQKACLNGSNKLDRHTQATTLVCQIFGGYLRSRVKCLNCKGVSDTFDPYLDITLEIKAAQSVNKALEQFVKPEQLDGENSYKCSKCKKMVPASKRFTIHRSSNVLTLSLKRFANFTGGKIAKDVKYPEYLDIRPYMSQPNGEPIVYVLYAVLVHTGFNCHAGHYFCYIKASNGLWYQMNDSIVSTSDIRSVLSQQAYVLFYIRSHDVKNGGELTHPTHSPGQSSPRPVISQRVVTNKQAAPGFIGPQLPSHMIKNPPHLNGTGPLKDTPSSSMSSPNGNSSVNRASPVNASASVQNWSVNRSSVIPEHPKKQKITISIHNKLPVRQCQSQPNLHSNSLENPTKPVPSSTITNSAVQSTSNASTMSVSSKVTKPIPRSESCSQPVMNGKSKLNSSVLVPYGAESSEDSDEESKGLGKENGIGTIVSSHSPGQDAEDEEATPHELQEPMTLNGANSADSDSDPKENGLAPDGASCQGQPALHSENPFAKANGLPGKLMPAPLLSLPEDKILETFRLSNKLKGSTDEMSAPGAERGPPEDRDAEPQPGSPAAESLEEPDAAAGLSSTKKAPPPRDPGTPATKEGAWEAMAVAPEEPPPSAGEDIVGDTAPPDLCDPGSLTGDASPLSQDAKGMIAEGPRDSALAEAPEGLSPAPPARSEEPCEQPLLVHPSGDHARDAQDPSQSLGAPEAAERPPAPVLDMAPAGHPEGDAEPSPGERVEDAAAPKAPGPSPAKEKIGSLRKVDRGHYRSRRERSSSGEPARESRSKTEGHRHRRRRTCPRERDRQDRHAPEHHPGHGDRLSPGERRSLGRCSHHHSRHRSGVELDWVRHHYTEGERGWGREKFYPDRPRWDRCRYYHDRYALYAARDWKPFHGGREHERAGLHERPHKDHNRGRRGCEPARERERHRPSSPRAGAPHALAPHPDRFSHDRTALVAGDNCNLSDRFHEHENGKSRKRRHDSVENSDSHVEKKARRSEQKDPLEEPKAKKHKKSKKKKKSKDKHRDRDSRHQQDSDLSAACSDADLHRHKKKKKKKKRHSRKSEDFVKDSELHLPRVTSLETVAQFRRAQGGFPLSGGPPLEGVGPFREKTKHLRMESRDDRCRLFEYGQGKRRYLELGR
How it was run: (§1)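 HEK293T lysate (495 µg per sample, in Tris/CHAPS/IGEPAL buffer with protease inhibitors) was treated in triplicate with fragment at 200 µM or with DMSO for 3 h. It was then treated with Biotin-Ahx-Ub-VS (0.5 µM final) for 1 h. Labelled DUBs were NeutrAvidin-enriched, digested with LysC and trypsin, and run by diaPASEF LC-MS/MS. Spectronaut label-free quantities were global-median-normalised. Values are average log2 ratios fragment/DMSO by unpaired t-test, using proteins with ≥2 unique peptides.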

USP46 = USP46 (UniProt P62068)
Sequence of USP46 (P62068 whole entry): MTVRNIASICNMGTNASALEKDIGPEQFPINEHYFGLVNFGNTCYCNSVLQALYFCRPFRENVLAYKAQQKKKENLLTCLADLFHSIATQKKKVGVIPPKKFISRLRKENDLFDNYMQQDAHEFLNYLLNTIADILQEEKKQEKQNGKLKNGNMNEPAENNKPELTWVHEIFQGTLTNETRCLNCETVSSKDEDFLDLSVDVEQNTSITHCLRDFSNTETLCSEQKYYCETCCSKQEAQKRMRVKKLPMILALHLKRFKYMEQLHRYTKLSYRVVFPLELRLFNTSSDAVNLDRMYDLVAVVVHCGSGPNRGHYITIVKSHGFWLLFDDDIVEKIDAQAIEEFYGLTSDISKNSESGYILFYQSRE
How it was run: as §1

USP47 = molecular target: T2, USP47 (UniProt Q96K76)
T2 sequence (whole entry): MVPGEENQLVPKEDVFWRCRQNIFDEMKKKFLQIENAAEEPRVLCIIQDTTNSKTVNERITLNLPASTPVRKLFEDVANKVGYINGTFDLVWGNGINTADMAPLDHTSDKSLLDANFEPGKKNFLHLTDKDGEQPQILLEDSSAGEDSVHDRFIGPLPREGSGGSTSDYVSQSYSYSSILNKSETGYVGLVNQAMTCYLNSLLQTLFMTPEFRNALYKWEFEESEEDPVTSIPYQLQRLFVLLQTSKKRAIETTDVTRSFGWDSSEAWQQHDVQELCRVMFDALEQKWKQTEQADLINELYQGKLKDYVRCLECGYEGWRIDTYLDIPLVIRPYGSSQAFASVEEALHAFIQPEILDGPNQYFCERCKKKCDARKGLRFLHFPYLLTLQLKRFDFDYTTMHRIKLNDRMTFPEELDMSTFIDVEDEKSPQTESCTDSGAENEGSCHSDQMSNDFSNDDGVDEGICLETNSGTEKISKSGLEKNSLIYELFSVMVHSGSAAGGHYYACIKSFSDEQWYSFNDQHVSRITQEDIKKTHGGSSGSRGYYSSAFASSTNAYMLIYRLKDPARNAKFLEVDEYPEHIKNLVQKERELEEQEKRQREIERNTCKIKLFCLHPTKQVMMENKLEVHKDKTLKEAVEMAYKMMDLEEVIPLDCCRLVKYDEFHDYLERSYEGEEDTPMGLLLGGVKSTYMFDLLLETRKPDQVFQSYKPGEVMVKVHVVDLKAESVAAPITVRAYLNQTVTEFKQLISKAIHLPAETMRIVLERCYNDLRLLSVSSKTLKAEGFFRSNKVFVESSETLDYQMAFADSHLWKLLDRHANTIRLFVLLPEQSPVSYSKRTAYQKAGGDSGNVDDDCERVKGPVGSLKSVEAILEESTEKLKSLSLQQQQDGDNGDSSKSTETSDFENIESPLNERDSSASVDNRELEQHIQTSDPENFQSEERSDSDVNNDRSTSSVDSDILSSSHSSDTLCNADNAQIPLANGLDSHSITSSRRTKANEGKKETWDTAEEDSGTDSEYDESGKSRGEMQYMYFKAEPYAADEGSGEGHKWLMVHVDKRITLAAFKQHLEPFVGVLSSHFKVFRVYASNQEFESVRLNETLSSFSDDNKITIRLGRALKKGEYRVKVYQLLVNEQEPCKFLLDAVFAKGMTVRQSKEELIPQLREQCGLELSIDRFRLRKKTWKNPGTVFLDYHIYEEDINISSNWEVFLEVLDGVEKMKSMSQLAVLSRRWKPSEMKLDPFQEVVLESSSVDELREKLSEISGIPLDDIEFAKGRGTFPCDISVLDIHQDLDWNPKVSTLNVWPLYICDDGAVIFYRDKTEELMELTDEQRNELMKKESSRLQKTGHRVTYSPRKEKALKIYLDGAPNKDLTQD
How it was run: as §1

USP48 = molecular target: T3, USP48 (UniProt Q86UV5)
T3 sequence (whole entry): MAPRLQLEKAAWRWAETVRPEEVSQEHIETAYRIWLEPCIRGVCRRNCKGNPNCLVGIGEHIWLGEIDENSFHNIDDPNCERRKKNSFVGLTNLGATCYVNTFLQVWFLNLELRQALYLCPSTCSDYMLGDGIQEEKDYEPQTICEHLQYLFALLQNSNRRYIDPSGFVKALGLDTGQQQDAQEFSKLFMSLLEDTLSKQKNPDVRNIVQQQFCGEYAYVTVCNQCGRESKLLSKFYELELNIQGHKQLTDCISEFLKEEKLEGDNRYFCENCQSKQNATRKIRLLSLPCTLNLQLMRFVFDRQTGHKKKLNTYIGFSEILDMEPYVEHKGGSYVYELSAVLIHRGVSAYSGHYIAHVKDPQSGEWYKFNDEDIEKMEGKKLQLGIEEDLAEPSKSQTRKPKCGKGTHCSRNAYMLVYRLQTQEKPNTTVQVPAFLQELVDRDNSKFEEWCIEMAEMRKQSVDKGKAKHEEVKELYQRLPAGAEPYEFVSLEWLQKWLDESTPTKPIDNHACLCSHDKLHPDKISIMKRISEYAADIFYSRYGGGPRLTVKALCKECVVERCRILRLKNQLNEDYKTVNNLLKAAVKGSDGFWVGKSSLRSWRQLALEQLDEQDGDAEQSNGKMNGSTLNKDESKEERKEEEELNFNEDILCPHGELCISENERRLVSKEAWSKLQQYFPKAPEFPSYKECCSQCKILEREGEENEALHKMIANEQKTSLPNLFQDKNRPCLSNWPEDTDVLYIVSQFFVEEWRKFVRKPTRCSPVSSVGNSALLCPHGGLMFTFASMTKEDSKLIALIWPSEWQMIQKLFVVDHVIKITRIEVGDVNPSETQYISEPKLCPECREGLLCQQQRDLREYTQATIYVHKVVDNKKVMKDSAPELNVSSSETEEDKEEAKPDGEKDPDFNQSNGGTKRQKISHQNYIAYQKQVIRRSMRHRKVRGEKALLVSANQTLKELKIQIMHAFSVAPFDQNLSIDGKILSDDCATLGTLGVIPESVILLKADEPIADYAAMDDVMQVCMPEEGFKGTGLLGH
How it was run: as §1

USP5 = molecular target: T4, USP5 (UniProt P45974)
T4 sequence (whole entry): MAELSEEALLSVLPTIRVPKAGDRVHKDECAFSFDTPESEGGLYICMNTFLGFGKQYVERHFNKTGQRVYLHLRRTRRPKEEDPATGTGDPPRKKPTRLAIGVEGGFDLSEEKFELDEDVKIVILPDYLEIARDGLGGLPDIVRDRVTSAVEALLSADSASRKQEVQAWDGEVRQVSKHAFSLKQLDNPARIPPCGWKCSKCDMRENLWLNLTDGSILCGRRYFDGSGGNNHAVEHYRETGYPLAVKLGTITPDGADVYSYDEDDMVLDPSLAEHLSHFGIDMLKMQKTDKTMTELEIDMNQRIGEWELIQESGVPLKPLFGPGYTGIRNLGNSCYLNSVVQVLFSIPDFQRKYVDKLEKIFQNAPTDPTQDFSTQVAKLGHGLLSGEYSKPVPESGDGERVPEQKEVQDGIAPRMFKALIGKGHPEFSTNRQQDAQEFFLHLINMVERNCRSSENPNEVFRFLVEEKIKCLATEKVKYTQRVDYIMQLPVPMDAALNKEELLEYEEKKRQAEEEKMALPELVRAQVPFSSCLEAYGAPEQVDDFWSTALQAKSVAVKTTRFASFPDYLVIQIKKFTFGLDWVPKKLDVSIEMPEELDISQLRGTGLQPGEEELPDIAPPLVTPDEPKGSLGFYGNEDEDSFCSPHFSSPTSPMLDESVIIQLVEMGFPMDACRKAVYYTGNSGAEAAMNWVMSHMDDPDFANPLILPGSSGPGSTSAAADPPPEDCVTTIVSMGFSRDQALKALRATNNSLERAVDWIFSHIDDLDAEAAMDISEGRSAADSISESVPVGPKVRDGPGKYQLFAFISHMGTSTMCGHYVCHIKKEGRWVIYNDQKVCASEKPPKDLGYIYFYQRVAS
How it was run: as §1

USP54 = USP54 (UniProt Q70EL1)
Sequence of USP54 (Q70EL1 whole entry): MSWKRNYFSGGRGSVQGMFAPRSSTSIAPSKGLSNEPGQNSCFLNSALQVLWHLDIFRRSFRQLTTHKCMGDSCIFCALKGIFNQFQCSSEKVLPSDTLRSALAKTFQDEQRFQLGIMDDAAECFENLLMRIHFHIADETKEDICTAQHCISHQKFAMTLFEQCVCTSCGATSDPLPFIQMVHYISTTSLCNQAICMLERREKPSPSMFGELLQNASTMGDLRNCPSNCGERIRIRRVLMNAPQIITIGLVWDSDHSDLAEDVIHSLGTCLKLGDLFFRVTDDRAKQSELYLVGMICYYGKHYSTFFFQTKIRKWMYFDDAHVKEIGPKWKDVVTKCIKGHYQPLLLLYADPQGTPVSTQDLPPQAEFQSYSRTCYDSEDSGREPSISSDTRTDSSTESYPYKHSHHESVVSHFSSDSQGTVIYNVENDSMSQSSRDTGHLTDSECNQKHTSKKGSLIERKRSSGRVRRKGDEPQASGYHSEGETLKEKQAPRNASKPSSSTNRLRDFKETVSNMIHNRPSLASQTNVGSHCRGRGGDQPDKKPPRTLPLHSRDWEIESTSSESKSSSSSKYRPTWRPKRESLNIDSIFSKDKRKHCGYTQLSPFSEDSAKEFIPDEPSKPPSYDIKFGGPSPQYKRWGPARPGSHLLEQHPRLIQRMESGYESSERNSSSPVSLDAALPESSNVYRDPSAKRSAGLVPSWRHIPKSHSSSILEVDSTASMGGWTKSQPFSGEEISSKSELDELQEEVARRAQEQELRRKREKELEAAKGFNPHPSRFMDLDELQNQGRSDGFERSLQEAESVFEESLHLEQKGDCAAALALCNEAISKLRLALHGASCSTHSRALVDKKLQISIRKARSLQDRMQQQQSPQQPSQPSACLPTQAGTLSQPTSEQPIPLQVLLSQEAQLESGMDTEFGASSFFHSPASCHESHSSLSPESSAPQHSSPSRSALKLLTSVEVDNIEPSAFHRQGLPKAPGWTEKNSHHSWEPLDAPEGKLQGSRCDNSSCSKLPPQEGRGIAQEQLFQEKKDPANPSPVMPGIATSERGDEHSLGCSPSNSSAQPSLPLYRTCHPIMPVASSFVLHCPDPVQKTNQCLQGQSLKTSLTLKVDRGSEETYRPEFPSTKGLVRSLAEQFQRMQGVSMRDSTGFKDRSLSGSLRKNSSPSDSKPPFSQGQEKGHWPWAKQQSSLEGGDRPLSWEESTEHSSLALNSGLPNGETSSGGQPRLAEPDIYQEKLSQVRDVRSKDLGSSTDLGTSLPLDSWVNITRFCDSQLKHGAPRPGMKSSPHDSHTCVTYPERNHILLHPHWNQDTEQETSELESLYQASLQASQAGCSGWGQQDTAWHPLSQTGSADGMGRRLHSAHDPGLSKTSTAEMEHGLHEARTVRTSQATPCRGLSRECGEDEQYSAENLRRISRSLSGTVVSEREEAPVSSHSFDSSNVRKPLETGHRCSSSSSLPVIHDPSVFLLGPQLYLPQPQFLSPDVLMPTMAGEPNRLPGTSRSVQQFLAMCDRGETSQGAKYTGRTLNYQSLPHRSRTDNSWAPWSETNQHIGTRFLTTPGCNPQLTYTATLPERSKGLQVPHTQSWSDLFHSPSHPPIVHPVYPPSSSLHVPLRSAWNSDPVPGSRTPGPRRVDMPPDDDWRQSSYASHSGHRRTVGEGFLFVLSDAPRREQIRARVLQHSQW
How it was run: as §1

USP7 = USP7 (UniProt Q93009)
Sequence of USP7 (Q93009 whole entry, looked up): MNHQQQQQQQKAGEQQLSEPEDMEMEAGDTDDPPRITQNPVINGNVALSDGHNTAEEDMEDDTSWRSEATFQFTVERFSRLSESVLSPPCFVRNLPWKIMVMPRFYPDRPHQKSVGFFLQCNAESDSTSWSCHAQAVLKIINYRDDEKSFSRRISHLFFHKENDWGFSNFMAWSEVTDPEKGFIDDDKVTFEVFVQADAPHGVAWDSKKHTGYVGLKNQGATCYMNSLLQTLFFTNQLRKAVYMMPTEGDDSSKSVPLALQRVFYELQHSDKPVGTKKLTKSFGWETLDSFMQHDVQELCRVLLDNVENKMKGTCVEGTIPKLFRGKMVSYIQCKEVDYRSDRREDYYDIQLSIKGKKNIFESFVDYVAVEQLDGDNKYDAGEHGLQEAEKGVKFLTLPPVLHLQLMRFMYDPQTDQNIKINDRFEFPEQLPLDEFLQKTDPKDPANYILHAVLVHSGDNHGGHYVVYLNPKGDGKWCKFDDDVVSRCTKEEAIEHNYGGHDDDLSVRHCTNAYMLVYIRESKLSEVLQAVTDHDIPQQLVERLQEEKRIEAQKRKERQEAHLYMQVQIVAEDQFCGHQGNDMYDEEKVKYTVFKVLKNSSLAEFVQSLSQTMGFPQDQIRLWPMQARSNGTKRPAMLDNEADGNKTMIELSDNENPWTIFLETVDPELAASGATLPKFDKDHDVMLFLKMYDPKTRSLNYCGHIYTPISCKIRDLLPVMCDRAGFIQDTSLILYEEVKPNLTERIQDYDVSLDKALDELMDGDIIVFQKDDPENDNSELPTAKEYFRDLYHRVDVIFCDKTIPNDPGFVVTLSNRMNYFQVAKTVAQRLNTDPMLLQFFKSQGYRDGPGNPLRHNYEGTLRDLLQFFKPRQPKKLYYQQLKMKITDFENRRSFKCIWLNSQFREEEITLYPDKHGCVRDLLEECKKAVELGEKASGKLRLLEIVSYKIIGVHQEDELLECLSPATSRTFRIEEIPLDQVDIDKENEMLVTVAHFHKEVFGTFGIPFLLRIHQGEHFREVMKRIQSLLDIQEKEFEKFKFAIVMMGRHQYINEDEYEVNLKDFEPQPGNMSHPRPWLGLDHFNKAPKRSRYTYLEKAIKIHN
How it was run: as §1

USP8 = molecular target: T5, USP8 (UniProt P40818)
T5 sequence (whole entry): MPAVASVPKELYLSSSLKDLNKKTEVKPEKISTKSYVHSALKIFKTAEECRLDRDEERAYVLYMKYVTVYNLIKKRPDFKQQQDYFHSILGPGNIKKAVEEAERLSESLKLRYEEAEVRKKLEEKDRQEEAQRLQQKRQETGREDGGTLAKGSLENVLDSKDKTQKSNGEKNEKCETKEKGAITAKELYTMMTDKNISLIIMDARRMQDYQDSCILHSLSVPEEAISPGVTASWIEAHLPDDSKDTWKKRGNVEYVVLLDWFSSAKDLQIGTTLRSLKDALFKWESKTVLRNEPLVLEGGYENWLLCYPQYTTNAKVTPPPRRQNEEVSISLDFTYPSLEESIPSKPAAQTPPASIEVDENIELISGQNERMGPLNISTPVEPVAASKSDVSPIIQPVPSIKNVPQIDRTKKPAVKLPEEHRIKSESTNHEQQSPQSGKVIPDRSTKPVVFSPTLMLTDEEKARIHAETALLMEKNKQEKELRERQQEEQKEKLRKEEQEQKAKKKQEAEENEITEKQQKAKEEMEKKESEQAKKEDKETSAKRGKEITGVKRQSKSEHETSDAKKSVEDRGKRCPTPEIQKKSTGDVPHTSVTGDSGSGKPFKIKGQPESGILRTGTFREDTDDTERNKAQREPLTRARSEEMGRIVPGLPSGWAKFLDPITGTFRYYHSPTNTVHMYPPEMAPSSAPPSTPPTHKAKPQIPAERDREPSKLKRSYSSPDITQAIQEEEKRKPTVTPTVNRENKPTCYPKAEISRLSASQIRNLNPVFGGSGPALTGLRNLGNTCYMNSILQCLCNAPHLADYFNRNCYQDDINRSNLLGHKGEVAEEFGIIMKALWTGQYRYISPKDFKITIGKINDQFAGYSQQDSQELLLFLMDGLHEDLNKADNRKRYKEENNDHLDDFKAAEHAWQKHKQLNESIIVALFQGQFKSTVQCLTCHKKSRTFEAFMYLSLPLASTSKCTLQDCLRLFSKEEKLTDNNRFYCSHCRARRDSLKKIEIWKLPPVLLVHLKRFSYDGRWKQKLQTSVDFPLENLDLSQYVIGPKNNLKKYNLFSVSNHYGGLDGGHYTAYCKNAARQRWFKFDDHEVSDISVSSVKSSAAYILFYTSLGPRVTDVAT
How it was run: as §1

Measured: log2 ratio of Biotin-Ahx-Ub-VS probe labelling

COc1ccc(CN(C)C(=O)CCl)cc1
inactive: USP42 0.294 | USP46 -0.0887 | USP47 -0.0389 | USP48 -0.604 | USP5 0.404 | USP54 0.256 | USP7 -0.907 | USP8 -0.448
